# Bioassay records (PubChem BioAssay)
# Shown is part of a subset that was picked to be rich in hits.
# N-glyco inh: N-linked glycosylation inhibition; D54 ERlucT glycosylation luciferase reporter, 24 h; percent of 100 nM tunicamycin response; reporter increase, % at 12.5 µM; 360,000 compounds, 0.23% hits; AID 588692;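 active = mean luciferase reporter signal, scaled so untreated is 0 and the glycosylation-blocking control 100, at or above a set limit in every replicate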;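 also: luciferase carries N-glycosylation sites so blocking glycosylation raises the light; 0% = median of neutral control wells and 100% = median of 100 nM tunicamycin wells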
# Rtt109 Vps75: C. albicans Rtt109 histone acetyltransferase inhibition | purified Rtt109/Vps75, ThioGlo CoA-SH fluorescence, 4 h | 330,000 compounds, 0.16% hits | inhibition, % at 34.9 µM | AID 540336 | Q5AAJ8;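 active = inhibition of at least 50% in every replicate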
# Target sequence (Q5AAJ8 whole entry, looked up): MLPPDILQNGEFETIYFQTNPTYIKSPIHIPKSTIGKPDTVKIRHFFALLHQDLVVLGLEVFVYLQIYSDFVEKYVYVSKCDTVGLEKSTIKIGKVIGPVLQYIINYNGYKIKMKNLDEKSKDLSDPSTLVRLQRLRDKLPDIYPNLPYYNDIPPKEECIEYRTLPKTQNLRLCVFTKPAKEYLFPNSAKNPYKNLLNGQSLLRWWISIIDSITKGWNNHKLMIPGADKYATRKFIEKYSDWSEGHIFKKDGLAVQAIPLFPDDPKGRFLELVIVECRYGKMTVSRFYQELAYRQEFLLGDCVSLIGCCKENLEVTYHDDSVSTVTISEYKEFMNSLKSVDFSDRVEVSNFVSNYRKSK
# DENV2 CPE rescue: protects cells from dengue virus 2 cytopathic effect | DENV2-infected cells, cytopathic effect rescue, plate reader | CPE inhibition, % at 9.99 µM | 350,000 compounds, 1.7% hits | AID 651640; in the data active = CPE inhibition above about 20%, passing the limit was not always enough; tested in BHK-21 cells;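 also: 0% = median of neutral control wells and 100% = median of positive control wells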
# PglD DTNB: blocks C. jejuni PglD acetyltransferase activity | purified PglD enzyme, DTNB colorimetric CoA detection | 360,000 compounds, 0.098% hits | inhibition, % at 12.5 µM; in the data active = inhibition above about 16%, passing the limit was not always enough
# Active calls of the source: *; / = no result given; ! = a repeat was not active.
SMILES,N-glyco inh,Rtt109 Vps75,DENV2 CPE rescue,PglD DTNB
COCC(=O)N1CC2(CCN(Cc3cncnc3)CC2)c2c(n(C)c3cc(OC)ccc23)[C@H]1CO,/,/,50*,/
C[C@@H]1CCCCO[C@H](CN(C)C(=O)Nc2ccc(C(F)(F)F)cc2)[C@@H](C)CN([C@H](C)CO)C(=O)c2cc(NC(=O)c3ccncc3)ccc2O1,-1,/,21*!,1
COC(=O)[C@]1(Cc2ccccc2)N[C@H](CN(C)C(C)=O)[C@@H]2C(=O)N(C)C(=O)[C@@H]21,2,2,23*,-1
N#C[C@H]1[C@@H](c2ccc(-c3ccccc3F)cc2)[C@@H](CO)N1C(=O)C1CC1,/,/,-5,2
COCCN(C[C@H]1[C@H](c2ccccc2)[C@H](CO)N1C(C)=O)C(=O)c1cccnc1,/,/,18,1
C[C@H]1CN([C@@H](C)CO)C(=O)c2cccc(NC(=O)Nc3ccc(F)cc3)c2O[C@H]1CN(C)S(C)(=O)=O,/,/,3,-1
C[C@@H]1CN([C@@H](C)CO)C(=O)Cc2cc(NS(=O)(=O)c3ccccc3)ccc2O[C@H]1CN(C)C(=O)Nc1ccc(C(F)(F)F)cc1,/,/,6,3
CN1C(=O)c2cc(NC(=O)c3cccc(C(F)(F)F)c3)ccc2OC[C@H]2O[C@@H](CC(=O)NCCN3CCCC3)CC[C@H]21,/,/,-3,3
Cn1ccc2c(-c3cccc(C=O)c3)cc3c(c21)C1CCC3O1 (centres undefined),6,/,50*,-1
Cc1cc(NCCCN(C)C)n2c(nc3ccccc32)c1C#N,34*,-1,-6,-1
CCCC/C=C/[C@H](c1ccccc1)[C@H](CO)Cc1cccnc1,-3,11,42*,2
C[C@@H]1CCCCO[C@H](CN(C)C(=O)Nc2ccc3c(c2)OCO3)[C@@H](C)CN([C@H](C)CO)C(=O)c2cc(NS(=O)(=O)c3ccc(Cl)cc3)ccc2O1,/,/,25*,-6
COCC(=O)Nc1ccc2c(c1)C(=O)N(C)C[C@@H](OC)[C@@H](C)CN(C(=O)Cc1cccnc1)[C@@H](C)CO2,/,/,-1,-4
CCCCC1=CC2=C(c3ccco3)C(=O)C(C)(OC(=O)c3ccc(OC)cc3)C(=O)C2=CN1CC1CC1 (centres undefined),-1,3,11,0
COc1cc(NC(=O)c2cccs2)c(OC)cc1NC(=O)c1cccs1,0,1,/,-2
O=C(C1=C[C@H](c2ccc(Br)cc2)C[C@H](OCCCCO)O1)N1CCN(Cc2ccc3c(c2)OCO3)CC1,-4,10,1,0
COc1ccc2ccccc2c1-c1sc(Nc2ccccc2)n[n+]1-c1ccc(F)cc1,-6,12,52*,5
CO[C@@H]1CN(C)C(=O)c2ccc(NC(=O)Nc3c(C)noc3C)cc2OC[C@@H](C)N(CCC(F)(F)F)C[C@H]1C,/,/,-2,1
Cc1c(Cl)c(C(=O)N2CCCCCC2)nn1C,0,4,5,-1
Cc1ccc(C)c(N2CCN(C(=O)CCc3nc(-c4ccccc4)no3)CC2)c1,2,3,20*,-3
CCCN(C)C[C@@H]1OCc2cnnn2CCCC(=O)N([C@@H](C)CO)C[C@@H]1C,/,/,-5,4
COc1ccc2c(c1)OC[C@H]1[C@H]2N2C(=O)c3cc(C)ccc3NC(=O)[C@@]2(C)[C@H]1c1ccccc1,39*,0,/,-5
COCCNC(=O)C[C@@H]1C[C@H]2c3cc(NC(=O)Nc4ccc(C(F)(F)F)cc4)ccc3O[C@H]2[C@H](CO)O1,/,/,5,2
Cc1noc(C)c1S(=O)(=O)Nc1ccc2c(c1)C(=O)N([C@H](C)CO)C[C@H](C)[C@H](CN(C)Cc1ccc(-c3ccccc3)cc1)O2,/,/,-6,-1
CCC(=O)Nc1ccc2c(c1)C(=O)N(C)C[C@H](OC)[C@@H](C)CN(C(=O)c1ccncc1)[C@H](C)CO2,/,/,-8,0
SMILES,N-glyco inh,Rtt109 Vps75,DENV2 CPE rescue,PglD DTNB
COc1ccc(-[n+]2c(C)cc(/C=C3\Sc4ccccc4N3C)cc2C)cc1,7,74*,7,/
O=C(CN1CCOCC1)NCC[C@@H]1CC[C@@H](NC(=O)Nc2ccc(F)cc2)[C@@H](CO)O1,/,/,24*,-2
COc1ccc2c3c(n(C)c2c1)[C@H](CO)N(C(=O)CN1CCOCC1)CC31CN(Cc2ccncc2)C1,/,/,37*,/
CN(C)c1ccc(C=c2c3cc(O)ccc3n3c2cc(-c2ccccc2)[n+]3C)cc1,19,-19,-4,/
C[C@H]1CN([C@@H](C)CO)C(=O)c2cc(NC(=O)CCCN(C)C)ccc2O[C@H]1CN(C)Cc1ccccc1,/,/,14,1
O=C1CN(Cc2ccccc2)C[C@@H]2[C@H](c3ccc(-c4cccnc4)cc3)[C@@H](CO)N12,/,/,6,/
CN(C)C(=O)C[C@H]1CC[C@H](NC(=O)c2ccc(F)cc2)[C@H](CO)O1,/,/,17,0
CO[C@H]1CN(C)C(=O)c2ccc(NC(=O)c3ccccc3)cc2OC[C@@H](C)N(C(=O)CN(C)C)C[C@@H]1C,/,/,28*,-1
COc1cccc(NC(=O)CN(C)C(=O)CCCc2c[nH]c3ccccc23)c1,1,15,-4,-2
CO[C@H]1CN(C)C(=O)c2ccc(NS(=O)(=O)c3ccc(F)cc3)cc2OC[C@H](C)NC[C@H]1C,/,/,0,-3
COc1ccc(S(=O)(=O)N(C)C[C@H]2Oc3c(NC(=O)c4ccncc4)cccc3C(=O)N([C@H](C)CO)C[C@@H]2C)cc1,0,-1,25*!,0
CN(C)C(=O)c1cccc(-c2ccc([C@@H]3[C@@H](CO)N4C(=O)CN(C(=O)CC5CC5)C[C@@H]34)cc2)c1,/,/,-2,/
Cc1noc(C)c1S(=O)(=O)Nc1ccc2c(c1)C(=O)N([C@H](C)CO)C[C@H](C)[C@@H](CN(C)Cc1ccc3c(c1)OCO3)O2,/,/,9,-1
Cc1nn(CC(=O)NCCc2cccs2)c(=O)c2nn(-c3ccccc3)c(C)c12,0,13,6,-4
CCCC#Cc1ccc2c(c1)O[C@H](CN(C)Cc1cccnc1)[C@@H](C)CN([C@@H](C)CO)S2(=O)=O,/,/,25*,2
CCOC(=O)c1c(C)oc2c(F)c(F)c(F)c(F)c2c1=O,31*,4,/,-3
O=C(Nc1ccccc1F)N1CC(=O)N2[C@@H](CO)[C@H](c3ccc(C#Cc4ccccc4)cc3)[C@@H]2C1,/,/,1,/
C[C@H](CO)N1C[C@H](C)[C@@H](CN(C)C(=O)Nc2ccccc2)Oc2c(NC(=O)c3ccncc3)cccc2C1=O,-8,0,42*!,3
